The values below come from PubChem BioAssay (NCATS).

Calls of active or inactive are those of the source. Entries that show only a call come without a potency. Calls follow the shape of the dose curve; as a rule, active = well fitted inhibition curve with a large enough effect; inconclusive = small, poorly fitted or top-dose-only effect; inactive = flat fitted curve, though single readings scatter.

The test addresses Luciferin 4-monooxygenase (Photinus pyralis) (UniProt P08659). The test is described as follows: Primary firefly luciferase (FLuc) qHTS assay for identification of artifact compounds. (AID 1845220). Also: nearly all actives have a fitted effect of over 60% in size. Conditions: purified firefly luciferase, luminescence, 5 min; series mostly up to 54.1 µM. The method in brief:
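In this counter-screen for luciferase artifacts, test compounds met substrate (10 uM each luciferin and ATP) before 10 nM enzyme started the reaction. Light output was measured 5 min later.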
In general terms: qHTS replaces the single test concentration by a dilution series.
Take `COC1=CC(=O)C[C@@H](C)[C@]12Oc1cc(OC)cc(OC)c1C2=O`: the Potency entry is “inactive”.

On to `C[C@@H]1C/C=C/C=C\C=C\C=C\[C@H](O[C@@H]2O[C@H](C)[C@@H](O)[C@H](N)[C@@H]2O)C[C@@H]2O[C@](O)(C[C@@H](O)C[C@H]3O[C@@H]3/C=C/C(=O)O1)C[C@H](O)[C@H]2C(=O)O`, for which the Potency result was “inactive”. Under `CCOC(=O)[C@H](CCc1ccccc1)N[C@@H](C)C(=O)N1C2CCCCC2C[C@H]1C(=O)O` (some centres undefined) stands “inactive”. Then `CCC[C@@H]1C[C@@H](C(=O)N[C@H](C(C)Cl)[C@H]2O[C@H](SC)[C@H](O)[C@@H](O)[C@H]2O)N(C)C1` (some centres undefined), with “inactive”; and `CC1CCC2C(C)(C)C(O)CCC2(C)C12Cc1c(O)cc3c(c1O2)CN=C3N` (centres undefined), with “inactive”. As for `CC(NCc1ccc(OCc2cccc(F)c2)cc1)C(N)=O` (centres undefined), the Potency result was “inactive”. Then `CN(C)c1cccc(-c2c3c(=O)n(-c4ccccc4Cl)[nH]c3cc(=O)n2C)c1`, with “inactive”. Consider `Cc1ccc2c(c1)C=Cc1cc(C)ccc1C2c1cn(Cc2ccc(C(=O)Nc3nn[nH]n3)o2)c(=O)[nH]c1=S`, for which the Potency entry was “inactive”. Then `CC(C)=CCc1ccc(Oc2c(O)cc(C)cc2CO)c(C(=O)O)c1O`, with “inactive”.
